Several values for one entry are separate records, joined by “and”; a condition that tells them apart may be missing. Identical values can stand only once. Records with an inconclusive call do not appear.
Test: qHTS Assay for Lipid Storage Modulators (AID 1519)
Details: Drosophila S3 cells, BODIPY lipid droplet/cell ratio, laser cytometry; measured here: cell count channel max response; cells loaded with oleic acid
Procedure, shortened: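 Cells seeded at 5,000 per well were treated with compounds over a concentration series and loaded with oleic acid (400 uM, as added). Lipid droplet fluorescence (488 nm excitation, 500-530 nm channel) was read by laser-scanning cytometry and normalized to 20 uM Triacsin C.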

SMILES	max response
CCCCOc1cc(C(=O)NCCN(CC)CC)c2ccccc2n1	-8.72% and 19.1%
CC(=O)Nc1c(I)cc(I)c(C(=O)O)c1I	5.35%
CN(C(=O)CN(CCO)CC(=O)N(C)C(C)(C)Cc1ccccc1)C(C)(C)Cc1ccccc1	-9.05% and 8.48%
Cc1ccc(C(=O)C(C)CN2CCCCC2)cc1 (configuration not stated)	7.21%
COc1ccc(CCN2CCC(Nc3nc4ccccc4n3Cc3ccc(F)cc3)CC2)cc1	-13.7% and 8.29%
CCN(CC)C(=O)N1CCN(C)CC1	-1.64% and 22.2%
C/C=C(/C(=C/C)c1ccc(O)cc1)c1ccc(O)cc1	6.35%
OC(CCN1CCCCC1)(c1ccccc1)c1ccccc1	1.42% and 9.61%
CCOC(=O)n1ccn(C)c1=S	-4.79% and 2.58%
CC(=O)c1ccc2c(c1)N(CCCN1CCC(CCO)CC1)c1ccccc1S2	-5%
CN1CCN(CCCN2c3ccccc3Sc3ccc(S(=O)(=O)N(C)C)cc32)CC1	-3.59%
CC(C)NC[C@@H](O)COc1cccc2ccccc12	-4.01% [middle of 4 runs]
CCCCC1=NC2(CCCC2)C(=O)N1Cc1ccc(-c2ccccc2-c2nn[nH]n2)cc1	15.4%
COc1ccc(OC)c(C(O)CNC(=O)CN)c1 (configuration not stated)	10.1%
c1ccc(-c2ccc(C(c3ccccc3)n3ccnc3)cc2)cc1 (configuration not stated)	10.1%
CN(C)CC/C=C1\c2ccccc2Sc2ccc(Cl)cc21	-15.8% and 5.25%

SMILES	max response
CN1CCN(C(c2ccccc2)c2ccccc2)CC1	-1.91% and 18%
CCCCc1nc(Cl)c(CO)n1Cc1ccc(-c2ccccc2-c2nn[nH]n2)cc1	13.8%
Cc1cc(=O)n(-c2ccccc2)n1C	-1.15% and 10.6%
CC(C)(Oc1ccc(Cl)cc1)C(=O)O	1.11%
CN=C(NC#N)NCCSCc1csc(N=C(N)N)n1	-6.42%
CCOc1ccc(Cc2nccc3cc(OCC)c(OCC)cc23)cc1OCC	-4.38%
C[N+]1(CCCCC[N+]2(C)CCCC2)CCCC1	-13.3% and 5.22% and -4.18%
O=C1c2ccccc2C(=O)C1c1ccccc1	-13.1% and 15.4%
Oc1c(I)cc(Cl)c2cccnc12	-21.6% and -13.1%
CC(C)(C(=O)c1cccnc1)c1cccnc1	-12.6%
O=C(OCC(O)CO)c1ccccc1Nc1ccnc2cc(Cl)ccc12 (configuration not stated)	5.57%
CCN(CCCc1ccccc1)CCCc1ccccc1	1.49% and 14.3%
CNCCC=C1c2ccccc2CCc2ccccc21	-0.512% and 24.9%
Nc1nc2ncc(CNc3ccc(C(=O)N[C@@H](CCC(=O)O)C(=O)O)cc3)nc2c(=O)[nH]1	-7.62% and 6.6%
CCN(CC)CCOC(=O)C(c1ccccc1)C1CCCCC1 (configuration not stated)	11.2%
C=C(CC)C(=O)c1ccc(OCC(=O)O)c(Cl)c1Cl	5.62% and 9.96%

Source: PubChem BioAssay (NCATS)
